Reference: ChEMBL document CHEMBL3433997, “St. Jude Leishmania screening dataset” (2016)

Tests used:
Format in all cases: functional
[1] = target: Solute carrier family 2, facilitated glucose transporter member 1 (Homo sapiens) (UniProt P11166); assay: ST_JUDE_LEISH: Cytotoxicity at 2uM final concentration against transgenic Leishmania Mexicana promastigotes LmGLUT1 that are glucose transport deficient and complemented with the human glucose transporter GLUT1. Activity is measured by DNA content using SYBR green in vitro
Chain of Solute carrier family 2, facilitated glucose transporter member 1 (Homo sapiens) (P11166 whole entry): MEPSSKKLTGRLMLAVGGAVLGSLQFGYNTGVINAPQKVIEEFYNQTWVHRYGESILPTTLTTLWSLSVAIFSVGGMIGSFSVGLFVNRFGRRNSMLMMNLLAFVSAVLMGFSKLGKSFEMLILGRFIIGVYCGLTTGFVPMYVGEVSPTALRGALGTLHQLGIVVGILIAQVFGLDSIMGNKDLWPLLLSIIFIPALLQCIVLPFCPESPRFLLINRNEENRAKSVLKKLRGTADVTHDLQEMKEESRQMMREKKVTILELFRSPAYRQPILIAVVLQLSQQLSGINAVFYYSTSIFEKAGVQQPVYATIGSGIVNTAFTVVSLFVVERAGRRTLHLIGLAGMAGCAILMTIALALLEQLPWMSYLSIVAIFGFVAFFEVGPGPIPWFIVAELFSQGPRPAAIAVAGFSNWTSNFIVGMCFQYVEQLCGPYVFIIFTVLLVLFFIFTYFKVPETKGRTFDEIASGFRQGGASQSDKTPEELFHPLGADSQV

[2] = target: Hexose transporter 1 (Plasmodium falciparum) (UniProt O97467); assay: ST_JUDE_LEISH: Cytotoxicity at 2uM final concentration against transgenic Leishmania Mexicana promastigotes LmPfHT that are glucose transport deficient and complemented with the Plasmodium falciparum hexose transporter. Activity is measured by DNA content using SYBR green in vitro
[3] = target: Glucose transporter (Leishmania mexicana) (UniProt O61059); assay: ST_JUDE_LEISH: Cytotoxicity at 2uM final concentration against transgenic Leishmania Mexicana promastigotes LmGT2 that are glucose transport deficient and complemented with the L. Mexicana glucose transporter 2. Activity is measured by DNA content using SYBR green in vitro

SMILES	inhibition [1] [%]	inhibition [2] [%]	inhibition [3] [%]
COc1cc2c(cc1OC)C(C(=O)c1ccccc1)=NCC2	1.66	2.92	2.28
NC1CCN(Cc2cccc(-c3cccc(-c4nc5ccccc5[nH]4)c3)c2)C1 (stereo not given)	2.17	3.31	1.15
Cc1c(C)c2c(c(C)c1O)CCC(C)(CCC(=O)O)O2 (stereo not given)	0.86	2.15	1.82
CC(=O)Nc1cccc(-c2cn(-c3ccc(OCc4cccc(F)c4)c(Cl)c3)c3ncncc23)c1	2.04	0.08	-0.28
NC1CCN(CCNCc2cccc(-c3ccc(-c4nc5cc(C(F)(F)F)ccc5[nH]4)cc3)c2)C1 (stereo not given)	2.65	1.4	2.67
